Source: PubChem BioAssay
TGFb SMAD3 inh: blocks TGF-b signaling; HepG2 CAGA-GFP TGF-b/SMAD3 reporter, GFP fluorescence, 18 h; TGF-beta stimulated, 500 pg/mL final; Potency, µM (top dose mostly 46.1 µM), usual class: inhibitors; hit rate 1.2% among 410,000; further: nearly all actives have a fitted effect of over 65% in size
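HEPG2 CAGA-GFP reporter cells (1000/well, DMEM with 1% FBS) received compounds, then recombinant TGF-beta at 500 pg/mL final for 18 hours at 37 degrees C. Per-cell GFP summed per well was normalised to unstimulated and stimulated DMSO controls before curve fitting.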
S-ASM inh: human S-ASM enzyme inhibition. hit rate 0.006% among 340,000. placental ASM, HMU-PC fluorogenic substrate, 60 min. P17405. Potency, µM (series often up to 57.5 µM), actives largely listed as inhibitors
Target sequence (P17405 47-631 limits assumed): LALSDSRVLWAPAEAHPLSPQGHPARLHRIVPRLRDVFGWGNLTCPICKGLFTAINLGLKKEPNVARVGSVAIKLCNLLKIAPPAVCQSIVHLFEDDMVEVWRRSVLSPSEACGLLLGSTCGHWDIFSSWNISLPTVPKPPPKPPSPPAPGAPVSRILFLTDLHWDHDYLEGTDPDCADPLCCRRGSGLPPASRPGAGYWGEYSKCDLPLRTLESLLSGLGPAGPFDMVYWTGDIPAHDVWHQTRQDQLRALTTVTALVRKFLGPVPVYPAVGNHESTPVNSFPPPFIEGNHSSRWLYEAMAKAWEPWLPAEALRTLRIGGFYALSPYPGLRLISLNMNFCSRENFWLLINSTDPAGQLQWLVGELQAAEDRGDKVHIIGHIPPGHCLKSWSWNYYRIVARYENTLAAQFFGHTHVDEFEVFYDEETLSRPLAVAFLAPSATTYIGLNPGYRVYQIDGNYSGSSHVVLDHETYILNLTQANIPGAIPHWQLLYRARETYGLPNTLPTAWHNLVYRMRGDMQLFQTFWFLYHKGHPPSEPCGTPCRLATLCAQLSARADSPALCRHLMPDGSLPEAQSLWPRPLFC
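Human placenta-derived ASM enzyme was preincubated with compound for 10 minutes at room temperature, then given fluorogenic substrate HMU-PC0 (9 uM final) for 60 minutes at 37 °C; a pH 10 stop preceded fluorescence reading at Ex 386/Em 447 nm.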
IL1B secr inh: inflammasome signaling inhibition, IL-1 beta readout | hit rate 4.7% among 360,000 | THP-1 LPS/ATP IL-1B secretion, AlphaLISA, 16 h; active compounds read low | activity change, % at 57.5 µM | AID 743279; in the data active means activity change below about -50%; inconclusive means mostly about -30% to -49%
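Secreted IL-1B measured by AlphaLISA bead assay after 16 h compound exposure of THP-1 cells; compounds (final up to 57.5 uM) added 1 h before LPS (250 ng/mL) and ATP (1.25 mM) stimulation; lower signal means less secretion.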
DT40 TDP1 CPT: growth inhibition of DT40 Tdp1-/-;hTDP1 cells with camptothecin (screen for TDP1 inhibitors). hit rate 12% among 420,000. AID 686979. chicken DT40 Tdp1-/-;hTDP1 cells + 20 nM CPT, ATP luminescence, 48 h. Potency, µM (series often up to 46.2 µM), actives largely listed as inhibitors; further: nearly all actives have a fitted effect of over 55% in size
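Chicken DT40 Tdp1-/- cells stably complemented with human TDP1 were seeded at 400 cells/well in medium containing 20 nM camptothecin, exposed to pin-transferred compounds, and grown at 37 °C for at least 48 hr. Viability was read as ATP luminescence.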
HepG2 tox: kills HepG2 cells in TGF-b inhibitor counter-screen | HepG2 CAGA-GFP viability, ATP luminescence, 18 h | Potency, µM (titrated, usually from 46.1 µM), most hits filed as cytotoxic | hit rate 0.76% among 410,000
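CellTiter-Glo luminescence gave cytotoxicity after 18 hours at 37 degrees C. The cells were HepG2 CAGA-GFP in 1% FBS DMEM, stimulated with 500 pg/mL TGF-beta after compound addition. %Activity was normalised to no-cell wells (complete cell-killing) and DMSO (no toxicity), and curves were fitted and classified.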
TDP1 cell noCPT: qHTS for Inhibitors of human tyrosyl-DNA phosphodiesterase 1 (TDP1): qHTS in cells in absence of CPT; Potency, µM (top dose mostly 46.2 µM), usual class: inhibitors; DT40 Tdp1-/- hTDP1 cells, no CPT, ATP luminescence, 48 h; AID 686978, 2013; hit rate 15% among 420,000; further: nearly all actives have a fitted effect of over 55% in size
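Seeded 400 DT40-hTDP1 cells/well (vehicle DMSO, no 20 nM CPT); pinned compounds; ≥48 hr at 37 °C; CellTiter-Glo luminescence as viability measure.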
Hits are given with their value; 0 = inactive; ? = inconclusive; - = not tested or not shown. This is a sample that favours compounds with a hit; in the whole collection about 19% have one here. Unless noted, the call rests on the fitted dose curve; in most records, active means well fitted curve in the direction sought with a large enough effect; inconclusive means small, poorly fitted or top-dose-only effect, or another doubt; inactive means no such curve, though single readings can be large; an effect the other way counts as inactive or inconclusive.

SMILES	TGFb SMAD3 inh	S-ASM inh	IL1B secr inh	DT40 TDP1 CPT	HepG2 tox	TDP1 cell noCPT
Cc1ccccc1-c1nc(NC2CC2)c2ccccc2n1	-	-	-	?	-	0
C(=C\c1ccc2ccccc2n1)/c1ccc2ccccc2n1	0	-	-	13µM	0	?
COC(=O)c1ccc(NC(=O)CCc2c(C)nn(-c3ccc(N4CCCCC4)nn3)c2C)cc1	0	-	-	23µM	0	?
Cc1cc(Br)ccc1OCC(=O)N(Cc1nc(-c2ccccc2)no1)C(C)C	0	0	0	0	0	0
O=C1OCCC1Sc1nnc(-c2ccccc2Cl)n1Cc1ccccc1 (stereo unspecified)	0	0	0	0	0	0
CCN(CC)S(=O)(=O)c1ccc2oc(C(=O)NCc3ccc(F)cc3)c(C)c2c1	0	0	?	13µM	0	13µM
C[C@@H](C(=O)Nc1nc(-c2ccccn2)cs1)N1C(=O)C2CCCCC2C1=O (stereo partly specified)	0	0	0	?	0	?
Cc1ccccc1CCNC(=O)c1ccc(Cn2c(=O)c3cccn3c3cccnc32)cc1	0	-	-	?	0	18.4µM
COc1cc2c(cc1OC)C1CCc3cc4c(cc3C1N=C2)OCO4 (stereo unspecified)	0	-	0	16.4µM	0	13µM
COc1ccc2c(c1)CC/C(=C\c1ccc(OC)c(Cn3cccn3)c1)C2=O	?	0	-52	18µM	0	26µM
CCc1ccc(C(=O)C(C)OC(=O)Cn2[nH]c(=O)c3ccccc3c2=O)cc1 (stereo unspecified)	0	0	0	0	0	0
Cn1c2ccc(F)cc2c2nnc(SCCN3CCCCC3)nc21	0	0	-60	?	0	16µM
C1=Nc2ccccc2CN1c1ccccc1	0	-	0	0	0	?
CCOC(=O)c1cc(C)n(CC2CCC(C(=O)Nc3cc(OC)cc(OC)c3)CC2)c1C (stereo unspecified)	?	-	-	?	0	23µM
COc1ccc(CN2CCC(N(CCc3ccccc3)Cc3ccccc3)CC2)c(OC)c1	?	0	-94	23µM	0	23µM
CC(=O)c1c(C)[nH]c(-c2ccccc2)c1C	0	0	0	0	0	0
O=C(CSc1nnc(NC(=O)C2CC(=O)N(c3ccc(F)cc3)C2)s1)NCC1CCCO1 (stereo unspecified)	0	0	0	0	0	0
Cc1ccc2nc(-c3ccccc3)c(Cc3cccc(Cl)c3)n2c1	14µM	-	0	21µM	0	18µM
Cc1cc(NC(=O)NCC(F)(F)F)no1	0	0	0	0	0	0
Cc1cc(C)n2c(SCc3ccccc3Cl)nnc2n1	0	0	0	0	0	0
COc1ccc(CNC(=O)C(=O)NCC(c2ccco2)S(=O)(=O)c2cccs2)cc1 (stereo unspecified)	0	-	-	0	0	?
COc1ccccc1-c1cnc(C(O)c2ccc(C)cc2)[nH]1 (stereo unspecified)	0	-	0	0	0	18.4µM
Cc1ccnc(SCCn2c(N3CCC(C)CC3)nc3c2c(=O)n(C)c(=O)n3C)n1	0	0	0	?	0	23µM
CCn1cc(C(=O)O)c(=O)c2cc(F)c(N3CCN(S(=O)(=O)c4ccc5c(c4)OCCO5)CC3)cc21	?	0	0	20.6µM	0	?
COCCn1c(=NC(=O)CCS(=O)(=O)c2ccccc2)sc2cc(F)ccc21	0	0	0	18µM	0	21µM
SMILES	TGFb SMAD3 inh	S-ASM inh	IL1B secr inh	DT40 TDP1 CPT	HepG2 tox	TDP1 cell noCPT
CC(=NNC(=O)CSCC(=O)NN=C(C)c1ccccc1)c1ccccc1	?	0	0	0	0	0
CCS(=O)(=O)c1ccc(O)c(NC(=O)c2cc(-c3ccccn3)nc3ccccc23)c1	0	0	0	?	0	?
CC(C)n1cc(/C=C/c2cc[n+](C)cc2)c2ccccc21	0	0	-76	0.52µM	0	0.52µM
CCOC(=O)c1ccc(NC(=O)CC2C(=O)N(c3ccc(C)cc3)C(=O)N2C2CCCCC2)cc1 (stereo unspecified)	0	-	-	0	0	0
CC(=O)c1cccc(NC(=O)c2c(N3CCCC3=O)c3cc(F)ccc3n2C)c1	0	-	-	-	0	-
CCOC(=O)C1C(=O)C=C(c2ccc(C)cc2)CC1c1ccccc1 (stereo unspecified)	0	0	0	?	0	?
